Bioassay records from PubChem BioAssay.
ATXN2 expr inh – inhibitors of ATXN2 expression; HEK-293 ATXN2-luciferase reporter, luminescence, 24 h; Potency, µM (top dose mostly 57 µM), hits mostly inhibitors; 0.72% of 360,000 active; AID 1745845; note: nearly all actives have a fitted effect of over 55% in size
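ATXN2-luciferase reporter cells (luciferase flanked by upstream and downstream ATXN2 gene portions) were treated 24 h at 37 °C with compounds at up to 57 uM. SteadyGlo luminescence gave expression; GF-AFC fluorescence gave viability.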
IL1B secr inh – blocks inflammasome-driven IL-1 beta release; THP-1 LPS/ATP IL-1B secretion, AlphaLISA, 16 h; stronger effect = lower value; activity change, % at 57.5 µM; 4.7% of 360,000 active; AID 743279; in the data active = activity change below about -50%; inconclusive = mostly about -30% to -49%
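THP-1 cells pretreated 1 hr with compounds (up to 57.5 uM final), then stimulated with LPS (250 ng/mL final) plus ATP (1.25 mM final); secreted IL-1B measured by AlphaLISA after 16 hr, decreased signal indicating inhibition.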
MCF10A rereplic – DNA re-replication induction in MCF 10a cells | AID 624296 | MCF 10A DNA re-replication, Hoechst nuclear intensity, 48 h | Potency, µM (top dose mostly 46.1 µM), actives largely listed as activators | 2.9% of 350,000 active; note: nearly all actives have a fitted effect of over 50% in size
SW480 rereplic – DNA re-replication induction in SW480 cells | AID 624297 | 1.8% of 340,000 active | SW480 DNA re-replication, Hoechst DNA content imaging, 48 h | Potency, µM (titrated, usually from 46.1 µM), actives largely listed as activators; note: nearly all actives have a fitted effect of over 55% in size
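DNA re-replication was detected as more nuclei of elevated Hoechst intensity after 48 hr exposure to compound (23 nL pinned per well of 250 cells).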
PINK1 expr mod – changes PINK1 expression | PINK1 immunofluorescence, high-content cytometry, 24 h | Potency, µM (titrated, usually from 76.6 µM), actives largely listed as activators | 0.2% of 410,000 active | AID 624263; active = well fitted activation curve with a large enough effect; inconclusive = small, poorly fitted or top-dose-only effect; cell line not stated here; note: nearly all actives have a fitted effect of over 65% in size
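Readout is PINK1 immunofluorescence, quantified alongside mitochondrial, cell and nuclear markers by laser-scanning microplate cytometry. Cells from a stable line were exposed to compound titrations (5 concentrations) for 24 hours, with CCCP controls.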
S2 tox – viability counter-screen for ATXN expression inhibitors; S2 cells (HEK-293 line with an ATXN2-luciferase reporter) viability, CellTiter-Fluor protease fluorescence, 24 h; Potency, µM (doses to about 56.7 µM), actives largely listed as cytotoxic; 0.49% of 400,000 active; note: nearly all actives have a fitted effect of over 40% in size
Of the large screens only hits and unclear results are named; the others gave an inactive call. Rows were chosen to be rich in hits. Some 7.1% of all compounds tested hit in one or more screens of this group. Unless noted, calls come from the whole dose curve; as a rule, active = well fitted curve in the direction sought with a large enough effect; inconclusive = small, poorly fitted or top-dose-only effect, or another doubt; inactive = no such curve, though single readings can be large; an effect the other way counts as inactive or inconclusive.

CN(c1ccccc1)c1ccc(/C=N/NC(=O)CC#N)cc1	ATXN2 expr inh 13µM, MCF10A rereplic inconclusive
O=C(O)c1ccc(N/N=C/c2ccc(-c3ccc(Br)cc3)o2)cc1	MCF10A rereplic inconclusive, SW480 rereplic 21µM
COc1cc(CNC[C@H]2O[C@@H](n3ccc(N)nc3=O)[C@H](O)[C@@H]2O)ccc1OCc1cccc(Cl)c1	none (no result: MCF10A rereplic, SW480 rereplic)
COc1ccc2nc(-c3ccco3)c(-c3ccco3)nc2c1	MCF10A rereplic inconclusive, SW480 rereplic inconclusive (no result: S2 tox)
O=C(C=CC=Cc1ccc2c(c1)OCO2)N1CCCCC1	none (no result: IL1B secr inh, MCF10A rereplic, SW480 rereplic, PINK1 expr mod, S2 tox)
CO[C@H]1[C@H](NC(=O)c2ccncc2)c2ccccc2C12CCN(C(=O)c1ccoc1)CC2	none (no result: ATXN2 expr inh, IL1B secr inh, MCF10A rereplic, SW480 rereplic)
COc1ccc(NC(=O)C2CCCO2)cc1 (configuration not stated)	none
O=C(Nc1ccc2nc(C3CC3)n(Cc3ccc(F)cc3)c(=O)c2c1)c1ccco1	IL1B secr inh -50.9, MCF10A rereplic inconclusive
Cc1cc(NC(=O)c2ccc(NC(=O)c3cccs3)cc2)no1	none
CC(C)(C)C1CCc2c(sc3ncn(N)c(=N)c23)C1 (configuration not stated)	IL1B secr inh -75, MCF10A rereplic inconclusive, SW480 rereplic inconclusive (no result: ATXN2 expr inh)
Cc1ccccc1CNC(=O)C(=O)NCC(c1cccs1)S(=O)(=O)c1ccc(Cl)cc1 (configuration not stated)	none (no result: IL1B secr inh, MCF10A rereplic, SW480 rereplic)
Cc1cccc(NC(=O)Cn2c(=O)n(CCCCCC(=O)NCc3ccccc3)c(=O)c3sccc32)c1	ATXN2 expr inh inconclusive, S2 tox 22µM (no result: IL1B secr inh, MCF10A rereplic, SW480 rereplic)
Cc1ccc(-c2[nH]ncc2/C=C(\C#N)C(=O)NC2CCCCC2)cc1	IL1B secr inh -59, MCF10A rereplic inconclusive, S2 tox inconclusive
COc1cccc(Cn2nc(SC)c(S(=O)(=O)c3ccccc3)c2N(C(C)=O)C(C)=O)c1	S2 tox inconclusive (no result: IL1B secr inh, MCF10A rereplic, SW480 rereplic)
N#C/C(=C\c1cccn1-c1ccccc1)C(=O)NC1CCCCC1	SW480 rereplic inconclusive, S2 tox inconclusive
Cc1cccc2cc(CN(CC3CCCO3)C(=O)C3CC3)c(N(C)C)nc12 (configuration not stated)	none (no result: ATXN2 expr inh, IL1B secr inh, MCF10A rereplic, SW480 rereplic)
COC(=O)C1=C(Nc2ccc(C)cc2)C=C(C)C(C(=O)OC)C1c1ccc(OC)cc1 (configuration not stated)	MCF10A rereplic inconclusive, SW480 rereplic 14.6µM
COc1cc2[nH]c(=S)nc(NC3CCCCCC3)c2cc1OC	IL1B secr inh -139
Cc1ccc(Cn2c(C)c3cnn(CC(=O)NCCc4ccc(Cl)cc4)c(=O)c3c2C)cc1	none (no result: ATXN2 expr inh, IL1B secr inh, MCF10A rereplic, SW480 rereplic, S2 tox)
O=[N+]([O-])c1ccccc1S(=O)(=O)NCc1ccccn1	none (no result: ATXN2 expr inh, IL1B secr inh, MCF10A rereplic, SW480 rereplic, S2 tox)
Oc1ccc(Cl)cc1C1C=C(c2ccc3c(c2)OCO3)NC(c2cc(Br)ccc2F)N1 (configuration not stated)	none (no result: ATXN2 expr inh, IL1B secr inh, MCF10A rereplic, SW480 rereplic, S2 tox)
Cc1ccn2cc(-c3ccc(NC(=O)c4ccco4)cc3)nc2c1	IL1B secr inh -92, MCF10A rereplic inconclusive, SW480 rereplic inconclusive, PINK1 expr mod inconclusive, S2 tox inconclusive
COc1ccc(C(C)NCCC(c2ccc(OC(C)C)cc2)c2ccccc2OC)cc1 (configuration not stated)	ATXN2 expr inh inconclusive, IL1B secr inh -98, MCF10A rereplic 23µM, SW480 rereplic inconclusive (no result: S2 tox)
C=CCC[C@@H](Cc1ccc(F)cc1)C(=O)OC[C@@H](Cc1c[nH]c2ccccc12)NC(=O)[C@H](CC=C)CC(=O)NCCO	ATXN2 expr inh inconclusive, S2 tox 28µM
CCOC1=C2[C@H](c3ccccc3Cl)N(S(=O)(=O)c3ccc(C)cc3)C[C@H]2C(C#N)(C#N)C(C#N)(C#N)C1	IL1B secr inh inconclusive (no result: MCF10A rereplic, SW480 rereplic)
COc1cc(CNC(=O)c2ccc3c(c2)c(C)c(C)n3Cc2cccc(C)c2)cc(OC)c1OC	none (no result: ATXN2 expr inh, IL1B secr inh, MCF10A rereplic, SW480 rereplic, S2 tox)
CN(C(=O)c1cnn(-c2nccc(-c3ccccc3C(F)(F)F)n2)c1C1CC1)C1CCOC1 (configuration not stated)	none (no result: ATXN2 expr inh, IL1B secr inh, MCF10A rereplic, SW480 rereplic)
O=c1c(Br)c(Br)cnn1-c1ccccc1	ATXN2 expr inh 5.3µM, IL1B secr inh -106, MCF10A rereplic inconclusive (no result: S2 tox)
O=C1OC(N2C(=O)CC[C@H]2C(=O)Nc2cccc(F)c2)c2ccccc21 (some centres not stated)	SW480 rereplic 4.1µM
O=C(NCc1ccccn1)c1cnn(-c2nccc(-c3cccs3)n2)c1C1CC1	none (no result: ATXN2 expr inh, IL1B secr inh, MCF10A rereplic, SW480 rereplic)
CSc1nnc(CCNC(=O)c2ccccc2C(F)(F)F)n1-c1ccc(F)cc1	none (no result: ATXN2 expr inh, IL1B secr inh, MCF10A rereplic, SW480 rereplic)
Cc1ccccc1C(C(=O)NC1CCCCC1)N(C(=O)CNc1ccc(C#N)cc1)c1cccc(F)c1 (configuration not stated)	none (no result: IL1B secr inh, MCF10A rereplic, SW480 rereplic, PINK1 expr mod, S2 tox)
C#Cc1ccccc1OCCCN1CCC(C(O)(c2ccccc2)c2ccccc2)CC1	ATXN2 expr inh 32µM, S2 tox 40µM (no result: MCF10A rereplic, SW480 rereplic)
CN(C(=O)CN1C(=O)NC(C)(c2cccc(Br)c2)C1=O)C1CCCCC1 (configuration not stated)	IL1B secr inh -88.7
